# TRPM1 prom inh = inhibitors of MITF-dependent TRPM1 promoter reporter, primary screen, cell-based, SK-MEL-5, single point, luciferase. 330,000 compounds, 0.83% hits. SK-MEL-5 TRPM1 promoter luciferase, 24 h. inhibition, % at 12.5 µM;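 active = mean inhibition across replicates of 60% or more, whatever share of single replicates reaches that level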
# ABHD5-PLIN5 inh = ABHD5-PLIN5 interaction inhibitors, primary screen, cell lysate, split luciferase complementation, luminescence; Perilipin-5 (Homo sapiens) + 1-acylglycerol-3-phosphate O-acyltransferase ABHD5 (Homo …; inhibition, % at 4 µM; 360,000 compounds, 0.78% hits; Split G. princeps luciferase complementation, 4 h;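 active = inhibition above the mean inhibition across every tested compound plus 3 SD, cut at about 22% in these data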
# CF NFkB block = inhibitors of PAF-induced NF-kB signaling, primary screen, cell-based, GFP fluorescence, uHTS | KKLEB NF-kB-GFP reporter, GFP fluorescence overnight | inhibition, % at 5 µM | 360,000 compounds, 0.86% hits;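 active = at least 50% inhibition at 5 µM, scaled per plate between neutral and stimulator controls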;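 also: PAF is a Pseudomonas aeruginosa culture filtrate used as stimulus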
# KKLEB tox = cytotoxicity in KKLEB CF airway cells, primary screen, cytotoxicity control for CF NF-kB inhibitor project, cell-based, uHTS, fluorescence assay plates; KKLEB CF airway cells viability, ATPlite luminescence, overnight; stronger effect = lower value; cells stimulated with P. aeruginosa culture filtrate; activity change (cytotoxicity), % at 5 µM; 360,000 compounds, 0.36% hits; AID 602141, 2011;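 active = corrected activity change at or below -50% at 5 µM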
# Peg3 prom inh = Peg3 promoter-driven luciferase inhibitors, primary screen, cell-based, HeLa, luciferase luminescence | inhibition, % at 20 µM | HeLa PEG-Prom luciferase reporter, overnight | 360,000 compounds, 1.7% hits;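 active = inhibition of at least 50% at 20 µM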
# HIF-2a inh = HIF-2a reporter inhibitors, primary screen, luminescence, 786-0 RCC cells. inhibition, % at 18.8 µM. 360,000 compounds, 0.72% hits. 786-0 RCC cells HIF-2a reporter, luciferase luminescence, overnight;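 active = inhibition of the luminescence signal of 40% or more relative to plate controls, in a single-dose primary screen at 18.75 µM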
# Mdm2-MdmX confirm = retested Mdm2-MdmX interaction blockers, confirmation, cell-based, luminescence, single concentration, set 2 | 740 compounds, 99% hits | SaOS-2 split-luciferase Mdm2/MdmX complementation | AID 504601, 2011 | shares compounds with HIF-2a inh | inhibition, % at 8 µM;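 active = mean inhibition of the luminescence signal across two replicates at or above 26 percent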
# HIF-2a inh conf = HIF-2a reporter inhibitor retest, confirmation, luminescence, 786-0 RCC cells; HIF-2a luciferase reporter luminescence, overnight; inhibition, % at 18.8 µM; 1,800 compounds, 56% hits; shares compounds with HIF-2a inh;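 active = mean inhibition across four replicates of at least 40 percent at the single tested concentration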
# HIF-1a cs = HIF-1a luciferase reporter signal reduction – MiaPaCa-2 cells, single concentration, counter-screen for HIF-2a inhibitor project, confirmation; shares compounds with HIF-2a inh; MiaPaCa-2 HIF-1a luciferase reporter, desferoxamine, overnight; inhibition, % at 18.8 µM; 1,800 compounds, 72% hits; AID 651589, 2012;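 active = mean inhibition of the reporter signal across four replicates at the single tested dose of 50% or more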
# A number is an active result; - = inactive; . = not tested or not shown. Only some compounds are listed: those with a hit (about 3% of all), similar ones and a draw of the others.
SMILES,TRPM1 prom inh,ABHD5-PLIN5 inh,CF NFkB block,KKLEB tox,Peg3 prom inh,HIF-2a inh,HIF-2a inh conf,HIF-1a cs,others
CCOC(=O)COc1ccc(S(=O)(=O)N2CCc3ccccc3C2)cc1,-,-,-,-,-,44,-,-,
O=C(Nc1nc2ccccc2[nH]1)c1ccc([N+](=O)[O-])cc1,-,-,-,-,-,-,.,.,
CC(C)(C)c1ccc(C(=O)NCCN2CCOCC2)cc1,-,-,-,-,-,-,.,.,
O=C(O)Cn1cc(/C=C/[N+](=O)[O-])c2ccccc21,-,-,-,-,-,-,.,.,
COc1cccc(CC(CC(=O)O)C(=O)Nc2cc(C)ccc2C)c1 (stereo not given),-,-,-,-,-,-,.,.,
Cc1ccc(NC2=C/C(=N\S(=O)(=O)c3cccs3)c3ccccc3C2=O)c(C)c1,104.9,-,96.0,-101.5,110.9,70.6,.,.,Mdm2-MdmX confirm=100.7
O=C(O)CCSc1nc2ccccc2s1,-,-,-,-,-,89.2,97.2,91.7,
CC(C)(C)c1ccc(Oc2ccc(NC(=O)c3ccco3)cn2)cc1,-,-,-,-,-,75,-,-,
O=C(Nc1ccc(Nc2ccncc2)cc1)c1ccc([N+](=O)[O-])cc1,86,-,-,-,80,48,-,-,
CCOC(=O)/C(=C\c1cccnc1)C(=O)c1cc(C(C)=O)c(Nc2ccccc2)s1,98,90,95,-,119,96,.,.,Mdm2-MdmX confirm=103
Cc1cccc(NC(=O)CNC(=O)COC(=O)C2CC2C)c1C (stereo not given),-,-,-,-,-,-,.,.,
O=C(O)c1ccc(Cl)c(S(=O)(=O)Nc2ccccc2Cc2ccccc2)c1,-,-,-,-,-,-,.,.,
O=C(NN=Cc1cccc([N+](=O)[O-])c1)c1cccc2ccccc12,-,-,-,-,-,-,.,.,
Cc1cccc(OCC(=O)Nc2cc(NC(=O)COc3cccc(C)c3C)cc(C(=O)O)c2)c1C,-,-,-,-,-,-,.,.,
CCNc1nc(C)c2cc(Br)c(=O)n(CC)c2n1,-,-,-,-,-,54.8,-,-,
Cc1nc2ccccc2n1-c1nc(-c2ccco2)cc(C(F)(F)F)n1,76,-,94,-82,72,46,-,80,
c1ccc(-c2nnc(NC3=NCCC3)o2)cc1,-,-,-,-,-,-,.,.,
CC(C)(C)NC(=O)COC(=O)CCC(=O)c1cccs1,-,-,-,-,-,-,.,.,
CCN1CCN(CCCNC(=O)c2ccc(/C=C3/Sc4ccccc4N(Cc4ccccc4F)C3=O)cc2)CC1,-,-,-,-,59,91,-,102,
O=C1CN(S(=O)(=O)c2cc(Br)ccc2Br)CCN1,.,-,-,-,-,-,.,.,
C[C@H](O)[C@@H]1CN2CCc3c([nH]c4ccccc34)[C@@H]2C[C@@H]1N(C)C(=O)Nc1cccc2ccccc12,.,-,-,-,-,-,.,.,
COC(=O)COc1ccc(S(=O)(=O)N2CCCCCC2)cc1C,-,-,-,-,-,-,.,.,
O=C(Nc1cccc(NC(=O)c2cc([N+](=O)[O-])ccc2Cl)n1)c1cc([N+](=O)[O-])ccc1Cl,-,-,-,-,93,84,-,102,Mdm2-MdmX confirm=100
COc1ccc(CNC(=O)CSc2nc3ccccc3n2C(C)=O)cc1,-,-,-,-,-,-,.,.,
N#C/C(=C\c1ccccc1)C(=O)N(c1ccccn1)C1CCCCC1,-,-,-,-,-,45,46,-,
SMILES,TRPM1 prom inh,ABHD5-PLIN5 inh,CF NFkB block,KKLEB tox,Peg3 prom inh,HIF-2a inh,HIF-2a inh conf,HIF-1a cs,others
COc1cc(OCc2ccccc2)c(C(=O)/C=C/c2ccc3c(c2)OCO3)c(OC)c1OC,-,-,-,-,-,52,40,53,
N#CCNC(=O)C1CC(=O)N(CCc2ccc(F)cc2)C1 (stereo not given),-,-,-,-,-,-,.,.,
NC(=O)c1ccc(NC(=O)C#Cc2ccccc2)cc1,-,-,-,-,57.9,-,.,.,Mdm2-MdmX confirm=101.5
Oc1ccc(-c2cc(-c3ccc(O)cc3)nc(-c3ccccc3)n2)cc1,-,-,-,-,-,65.5,-,103.9,
COCCCNC(=O)C[C@H]1C[C@H](C(=O)N2CCOCC2)[C@@]2(CCC3CCCC3)c3[nH]c4cc(-c5ccco5)ccc4c3CCN2C1=O,-,-,-,-,-,-,.,.,
Cc1nc2cc(-c3ccc(Cl)cc3)nn2c(C)c1CCC(=O)NCc1ccco1,-,-,-,-,-,81,87,-,
COc1cccc(C(=O)N/N=C(/CCC(=O)O)c2ccccc2)c1,-,-,-,-,-,-,.,.,
O=C(CSc1nnc(-c2ccccc2O)n1-c1ccccc1)Nc1cccc(C(=O)O)c1,-,-,-,-,-,-,.,.,
Cc1cc([N+](=O)[O-])ccc1NC(=O)CSc1nncn1-c1cccnc1,-,-,-,-,-,-,.,.,
O=C(COc1ncnc2sccc12)Nc1cccc(S(=O)(=O)N2CCOCC2)c1,.,-,-,-,-,-,.,.,
O=C(/C=C\Nc1ccccn1)c1ccc(Cl)cc1,-,-,-,-,-,46,-,-,
Cc1ccccc1N(Cc1cc(=O)[nH]c2ccccc12)C(=O)C(C)C,-,-,-,-,-,-,.,.,
O=C(O)C(Cc1ccccc1N(CCO)CCO)N1C(=O)c2ccccc2C1=O (stereo not given),-,-,-,-,-,-,.,.,
CCOC(=O)c1c(NC(N)=O)sc(C)c1C,-,-,-,-,-,-,.,.,

# Screening results from PubChem.
